# In ChEMBL document CHEMBL5598561, “ASAP - In vitro binding kinetics” (2024):
# Biological target: Nonstructural protein 3 (Zika virus) (UniProt A0A024AXB9)
# Sequence (A0A024AXB9 as listed by the source): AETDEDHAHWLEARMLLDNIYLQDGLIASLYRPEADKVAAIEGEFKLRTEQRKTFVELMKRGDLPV
smiles,measurement,setting,value
O=C(Nc1cc(Cl)cc(C(=O)Nc2ccc3c(c2)CNC3)c1)OCc1ccccc1,pKD,"PRVABC59, Concentration 1.0 uM, Immobilization level 3900.0 pg/mm2, Rmax 38.0 pg/mm2, ka 196121.646 M-1s-1, kd 0.113 1/s",6.24
same,pKD,"PRVABC59, Concentration 1.0 uM, Immobilization level 4900.0 pg/mm2, Rmax 45.0 pg/mm2, ka 144681.299 M-1s-1, kd 0.064 1/s",6.35
same,pKD,"PRVABC59, Concentration 1.0 uM, Immobilization level 4900.0 pg/mm2, Rmax 45.0 pg/mm2, ka 172692.705 M-1s-1, kd 0.081 1/s",6.33
same,pKD,"PRVABC59, Concentration 1.0 uM, Immobilization level 5500.0 pg/mm2, Rmax 49.0 pg/mm2, ka 194075.024 M-1s-1, kd 0.087 1/s",6.35
same,pKD,"PRVABC59, Concentration 1.0 uM, Immobilization level 5500.0 pg/mm2, Rmax 54.0 pg/mm2, ka 112858.156 M-1s-1, kd 0.052 1/s",6.33
same,pKD,"PRVABC59, Concentration 10.0 uM, Immobilization level 3900.0 pg/mm2, Rmax 44.0 pg/mm2, ka 164681.147 M-1s-1, kd 0.126 1/s",6.12
O=C(Nc1ccc2c(c1)[C@H]1CC[C@H]2N1)c1cc(Cl)cc2[nH]ncc12,pKD,"PRVABC59, Concentration 10.0 uM, Immobilization level 3900.0 pg/mm2, Rmax 29.0 pg/mm2, ka 207440.056 M-1s-1, kd 1.881 1/s",5.04
same,pKD,"PRVABC59, Concentration 10.0 uM, Immobilization level 4900.0 pg/mm2, Rmax 21.0 pg/mm2, ka 356637.156 M-1s-1, kd 1.239 1/s",5.46
same,pKD,"PRVABC59, Concentration 10.0 uM, Immobilization level 5500.0 pg/mm2, Rmax 38.0 pg/mm2, ka 209576.876 M-1s-1, kd 1.619 1/s",5.11
same,pKD,"PRVABC59, Concentration 10.0 uM, Immobilization level 10000.0 pg/mm2, Rmax 35.0 pg/mm2, ka 240196.621 M-1s-1, kd 1.957 1/s",5.09
same,pKD,"PRVABC59, Concentration 10.0 uM, Immobilization level 12000.0 pg/mm2, Rmax 27.0 pg/mm2, ka 216801.208 M-1s-1, kd 1.112 1/s",5.29
same,pKD,"PRVABC59, Concentration 10.0 uM, Immobilization level 13000.0 pg/mm2, Rmax 42.0 pg/mm2, ka 287948.566 M-1s-1, kd 1.743 1/s",5.22
O=C(Nc1ccc2c(n1)CNC2)c1cc(Cl)cc2[nH]ncc12,pKD,"PRVABC59, Concentration 10.0 uM, Immobilization level 3900.0 pg/mm2, Rmax 29.0 pg/mm2, ka 330423.124 M-1s-1, kd 0.318 1/s",6.02
same,pKD,"PRVABC59, Concentration 10.0 uM, Immobilization level 4900.0 pg/mm2, Rmax 43.0 pg/mm2, ka 188485.066 M-1s-1, kd 0.307 1/s",5.79
same,pKD,"PRVABC59, Concentration 10.0 uM, Immobilization level 5500.0 pg/mm2, Rmax 45.0 pg/mm2, ka 189855.655 M-1s-1, kd 0.314 1/s",5.78
same,pKD,"PRVABC59, Concentration 10.0 uM, Immobilization level 10000.0 pg/mm2, Rmax 55.0 pg/mm2, ka 105317.175 M-1s-1, kd 0.527 1/s",5.3
same,pKD,"PRVABC59, Concentration 10.0 uM, Immobilization level 12000.0 pg/mm2, Rmax 96.0 pg/mm2, ka 37343.204 M-1s-1, kd 0.288 1/s",5.11
same,pKD,"PRVABC59, Concentration 10.0 uM, Immobilization level 13000.0 pg/mm2, Rmax 49.0 pg/mm2, ka 130791.962 M-1s-1, kd 0.347 1/s",5.58
COc1cc(Br)cc(C(=O)Nc2ccc3c(c2)CNC3)c1,pKD,"PRVABC59, Concentration 10.0 uM, Immobilization level 3900.0 pg/mm2, Rmax 30.0 pg/mm2, ka 1022660.121 M-1s-1, kd 0.519 1/s",6.29
same,pKD,"PRVABC59, Concentration 10.0 uM, Immobilization level 4900.0 pg/mm2, Rmax 37.0 pg/mm2, ka 628733.109 M-1s-1, kd 0.436 1/s",6.16
same,pKD,"PRVABC59, Concentration 10.0 uM, Immobilization level 5500.0 pg/mm2, Rmax 32.0 pg/mm2, ka 715576.018 M-1s-1, kd 0.434 1/s",6.22
same,pKD,"PRVABC59, Concentration 10.0 uM, Immobilization level 10000.0 pg/mm2, Rmax 31.0 pg/mm2, ka 878454.345 M-1s-1, kd 0.618 1/s",6.15
same,pKD,"PRVABC59, Concentration 10.0 uM, Immobilization level 12000.0 pg/mm2, Rmax 51.0 pg/mm2, ka 505054.059 M-1s-1, kd 0.503 1/s",6
same,pKD,"PRVABC59, Concentration 10.0 uM, Immobilization level 13000.0 pg/mm2, Rmax 45.0 pg/mm2, ka 775706.649 M-1s-1, kd 0.539 1/s",6.16
CCc1cc(Cl)cc(C(=O)Nc2ccc3c(c2)CNC3)c1,pKD,"PRVABC59, Concentration 10.0 uM, Immobilization level 10000.0 pg/mm2, Rmax 7.0 pg/mm2, ka 456970.038 M-1s-1, kd 1.322 1/s",5.54
same,pKD,"PRVABC59, Concentration 10.0 uM, Immobilization level 12000.0 pg/mm2, Rmax 55.0 pg/mm2, ka 33985.237 M-1s-1, kd 0.743 1/s",4.66
same,pKD,"PRVABC59, Concentration 10.0 uM, Immobilization level 13000.0 pg/mm2, Rmax 17.0 pg/mm2, ka 179212.289 M-1s-1, kd 1.129 1/s",5.2
O=C(Nc1ccc2c(c1)CNC2)c1cccc2[nH]ncc12,pKD,"PRVABC59, Concentration 10.0 uM, Immobilization level 10000.0 pg/mm2, Rmax 19.0 pg/mm2, ka 1068955.381 M-1s-1, kd 0.689 1/s",6.19
same,pKD,"PRVABC59, Concentration 10.0 uM, Immobilization level 12000.0 pg/mm2, Rmax 37.0 pg/mm2, ka 703955.922 M-1s-1, kd 0.285 1/s",6.39
same,pKD,"PRVABC59, Concentration 10.0 uM, Immobilization level 13000.0 pg/mm2, Rmax 29.0 pg/mm2, ka 931164.005 M-1s-1, kd 0.45 1/s",6.32
O=C(Nc1ccc2c(c1)CNC2)c1cc(Br)cc2ccccc12,pKD,"PRVABC59, Concentration 10.0 uM, Immobilization level 10000.0 pg/mm2, Rmax 20.0 pg/mm2, ka 1054680.734 M-1s-1, kd 0.691 1/s",6.18
same,pKD,"PRVABC59, Concentration 10.0 uM, Immobilization level 12000.0 pg/mm2, Rmax 63.0 pg/mm2, ka 507441.603 M-1s-1, kd 0.463 1/s",6.04
same,pKD,"PRVABC59, Concentration 10.0 uM, Immobilization level 13000.0 pg/mm2, Rmax 45.0 pg/mm2, ka 357590.388 M-1s-1, kd 0.673 1/s",5.72
CNC(=O)[C@H](Nc1ccc2c(c1)CNC2)c1cc(Cl)cc(C2CC2)c1,pKD,"PRVABC59, Concentration 10.0 uM, Immobilization level 10000.0 pg/mm2, Rmax 21.0 pg/mm2, ka 735105.2 M-1s-1, kd 0.212 1/s",6.54
same,pKD,"PRVABC59, Concentration 10.0 uM, Immobilization level 12000.0 pg/mm2, Rmax 44.0 pg/mm2, ka 423211.762 M-1s-1, kd 0.126 1/s",6.53
same,pKD,"PRVABC59, Concentration 10.0 uM, Immobilization level 13000.0 pg/mm2, Rmax 34.0 pg/mm2, ka 634638.949 M-1s-1, kd 0.171 1/s",6.57
O=C(Nc1ccc2c(c1)CNC2)c1cc(F)cc2[nH]nnc12,pKD,"PRVABC59, Concentration 10.0 uM, Immobilization level 10000.0 pg/mm2, Rmax 22.0 pg/mm2, ka 162374.237 M-1s-1, kd 0.724 1/s",5.35
same,pKD,"PRVABC59, Concentration 10.0 uM, Immobilization level 12000.0 pg/mm2, Rmax 50.0 pg/mm2, ka 32556.979 M-1s-1, kd 0.41 1/s",4.9
same,pKD,"PRVABC59, Concentration 10.0 uM, Immobilization level 13000.0 pg/mm2, Rmax 48.0 pg/mm2, ka 67317.145 M-1s-1, kd 0.674 1/s",5
O=C(Nc1ccc2c(c1)CNC2)c1cc(Br)cc2c1OCO2,pKD,"PRVABC59, Concentration 10.0 uM, Immobilization level 10000.0 pg/mm2, Rmax 23.0 pg/mm2, ka 221801.012 M-1s-1, kd 2.02 1/s",5.04
same,pKD,"PRVABC59, Concentration 10.0 uM, Immobilization level 12000.0 pg/mm2, Rmax 42.0 pg/mm2, ka 116147.62 M-1s-1, kd 1.164 1/s",5
same,pKD,"PRVABC59, Concentration 10.0 uM, Immobilization level 13000.0 pg/mm2, Rmax 30.0 pg/mm2, ka 164731.302 M-1s-1, kd 1.67 1/s",4.99
O=C(Nc1ccc2c(c1)CNC2)c1cc(Cl)cc2c1CCC2,pKD,"PRVABC59, Concentration 10.0 uM, Immobilization level 10000.0 pg/mm2, Rmax 25.0 pg/mm2, ka 106816.236 M-1s-1, kd 0.472 1/s",5.36
same,pKD,"PRVABC59, Concentration 10.0 uM, Immobilization level 12000.0 pg/mm2, Rmax 64.0 pg/mm2, ka 30866.003 M-1s-1, kd 0.225 1/s",5.14
same,pKD,"PRVABC59, Concentration 10.0 uM, Immobilization level 13000.0 pg/mm2, Rmax 31.0 pg/mm2, ka 79832.742 M-1s-1, kd 0.384 1/s",5.32
Nc1cc(Cl)cc(C(=O)Nc2ccc3c(c2)CNC3)c1N,pKD,"PRVABC59, Concentration 10.0 uM, Immobilization level 10000.0 pg/mm2, Rmax 26.0 pg/mm2, ka 624754.243 M-1s-1, kd 0.161 1/s",6.59
same,pKD,"PRVABC59, Concentration 10.0 uM, Immobilization level 12000.0 pg/mm2, Rmax 44.0 pg/mm2, ka 261141.936 M-1s-1, kd 1.029 1/s",5.4
same,pKD,"PRVABC59, Concentration 10.0 uM, Immobilization level 13000.0 pg/mm2, Rmax 23.0 pg/mm2, ka 816818.479 M-1s-1, kd 0.326 1/s",6.4
N#C[C@H](Nc1ccc2c(c1)CNC2)c1cc(Cl)cc(C2CC2)c1,pKD,"PRVABC59, Concentration 10.0 uM, Immobilization level 10000.0 pg/mm2, Rmax 28.0 pg/mm2, ka 179746.524 M-1s-1, kd 1.36 1/s",5.12
same,pKD,"PRVABC59, Concentration 10.0 uM, Immobilization level 12000.0 pg/mm2, Rmax 42.0 pg/mm2, ka 91353.604 M-1s-1, kd 0.386 1/s",5.37
same,pKD,"PRVABC59, Concentration 10.0 uM, Immobilization level 13000.0 pg/mm2, Rmax 52.0 pg/mm2, ka 98756.182 M-1s-1, kd 0.944 1/s",5.02
CCc1nc2c(C(=O)Nc3ccc4c(c3)CNC4)cc(Br)cc2[nH]1,pKD,"PRVABC59, Concentration 10.0 uM, Immobilization level 10000.0 pg/mm2, Rmax 30.0 pg/mm2, ka 310193.647 M-1s-1, kd 0.373 1/s",5.92
same,pKD,"PRVABC59, Concentration 10.0 uM, Immobilization level 12000.0 pg/mm2, Rmax 36.0 pg/mm2, ka 171120.142 M-1s-1, kd 0.256 1/s",5.83
same,pKD,"PRVABC59, Concentration 10.0 uM, Immobilization level 13000.0 pg/mm2, Rmax 31.0 pg/mm2, ka 250565.843 M-1s-1, kd 0.327 1/s",5.88
COCCNC(=O)[C@H](Nc1ccc2c(c1)CNC2)c1cc(Cl)cc(C2CC2)c1,pKD,"PRVABC59, Concentration 10.0 uM, Immobilization level 10000.0 pg/mm2, Rmax 39.0 pg/mm2, ka 617826.514 M-1s-1, kd 0.092 1/s",6.83
same,pKD,"PRVABC59, Concentration 10.0 uM, Immobilization level 12000.0 pg/mm2, Rmax 47.0 pg/mm2, ka 381252.779 M-1s-1, kd 0.077 1/s",6.7
same,pKD,"PRVABC59, Concentration 10.0 uM, Immobilization level 13000.0 pg/mm2, Rmax 46.0 pg/mm2, ka 474021.576 M-1s-1, kd 0.094 1/s",6.7
Cc1cc(NC(=O)c2cc(Cl)cc3[nH]ncc23)ccc1N1CCNCC1,pKD,"PRVABC59, Concentration 10.0 uM, Immobilization level 10000.0 pg/mm2, Rmax 68.0 pg/mm2, ka 142841.774 M-1s-1",4.45
same,pKD,"PRVABC59, Concentration 10.0 uM, Immobilization level 12000.0 pg/mm2, Rmax 26.0 pg/mm2, ka 204393.234 M-1s-1, kd 2.532 1/s",4.91
same,pKD,"PRVABC59, Concentration 10.0 uM, Immobilization level 13000.0 pg/mm2, Rmax 38.0 pg/mm2, ka 209487.853 M-1s-1, kd 3.706 1/s",4.75
